Drawing on PubChem BioAssay AID371 (SRMLSC, 2006), this text covers growth inhibition for 87 compounds.

The campaign covered roughly 3,300 compounds. About 280 (8.5%) were called active.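 How the source made its calls: active means mean growth inhibition over the two runs of 50% or more; inactive means mean growth inhibition under 50%.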 Many of the other results were omitted from the sample, so actives are more common in it than they were.

A short description of the assay: A549 NSCLC cell proliferation inhibitors – ATP luminescence, human non-small cell lung line, primary screen (AID 371).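 Further: compound exposure lasted 72 h before the ATP read; 0% = untreated cell signal and 100% = no luminescence left.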 Conditions: at 10 µM, hits give high values.
As for `CCn1cc(/C=N/O)c(C)n1`, the growth inhibition was -8.38% (inactive). Turning to `CN(C)C(CN1C(=O)C2CC=CCC2C1=O)c1cn(C)c2ccccc12` (configuration not stated), the growth inhibition is -4.21% (inactive).

Turning to `COc1ccc(C2=Nn3c(nnc3-c3ccccn3)SC2)cc1OC`, the growth inhibition is 3.8% (inactive).

As to `COc1cccc(NC(=O)C2CC(=O)n3cnnc3S2)c1` (configuration not stated), the growth inhibition is -2.07% (inactive).

Consider `C=CCOn1c(=O)c(-c2cc3ccccc3o2)[n+]([O-])c2ccccc21`, for which the growth inhibition was 8.84% (inactive).

On to `COc1ccccc1C(=O)NC(=Nc1nc2ccccc2o1)NC(=O)c1ccccc1OC`, for which the growth inhibition was 67.3% (active). Regarding `Oc1ccccc1-c1nc(NCc2ccco2)c2ccccc2n1`, the growth inhibition is 31.9% (inactive). As to `COCCOC(=O)C1=C(C)NC(SCC(=O)NC(C)(C)C)=C(C#N)C1c1ccco1` (configuration not stated), the growth inhibition is 32.6% (inactive).

Turning to `Nc1nc(NC(=O)Cc2ccccc2)nn1-c1ccccc1`, the growth inhibition is 6.96% (inactive). In the case of `O=C(Cc1ccccc1)Nc1cccc(-c2nnc(-c3ccco3)o2)c1`, the growth inhibition was 24% (inactive).

With `C=CCOC(=O)C1=C(C)NC(SCC(=O)Nc2ccc(C)c(Cl)c2)=C(C#N)C1c1ccco1` (configuration not stated), the growth inhibition was 84.2% (active). Take `O=C1C(=O)N(Cc2cccnc2)C(c2ccccn2)/C1=C(/O)c1ccc(F)cc1` (configuration not stated): the growth inhibition was 1.96% (inactive). To `Cn1c(NCc2ccco2)nc2c1c(=O)n(Cc1ccc(Cl)c(Cl)c1)c(=O)n2C` belongs 70% (active); to `CC1(C)Cc2c(c(-c3ccco3)[nH]c(=O)c2C#N)CS1`, 0.57% (inactive). For `COC(=O)c1ccn(C(=O)c2ccc(Cl)cc2)n1`, the growth inhibition was 3.19% (inactive).

On to `COc1ccc(OC)c(NC(=O)CSC2=C(C#N)C(c3ccco3)C3=C(CCCC3=O)N2)c1` (configuration not stated), for which the growth inhibition is 16.1% (inactive). For `CCOC(=O)C(C)Oc1nc(Oc2ccccc2)nc(N(C)C)n1` (configuration not stated), the growth inhibition is 6.36% (inactive). To `CCCc1nc(NC2CCCCC2)c(C#N)c2c1COC(C)(C)C2` belongs 51.4% (active); to `CCOC(=O)c1ccc(NCC(O)COc2ccccc2)cc1` (configuration not stated), 31.1% (inactive); to `COc1ccccc1-c1nnc2sc(COc3ccccc3)nn12`, 22% (inactive). Turning to `CN1CCN(CCCCC(=O)c2ccccc2)CC1`, the growth inhibition is 6% (inactive). `COCCOC(=O)C1=C(C)NC(C)=C(C(=O)OC(C)C)C1c1cccc([N+](=O)[O-])c1` (configuration not stated): the growth inhibition is 34.4% (inactive). Turning to `CCCCSc1nc(O)c(C2OC(=O)c3c2ccc(OC)c3OC)c(=O)n1C` (configuration not stated), the growth inhibition is 4.34% (inactive). As to `CCC(C)Nc1nc(-c2cccc(OC)c2O)nc2ccccc12` (configuration not stated), the growth inhibition is 71.5% (active).

On to `C[C@@H]1C[C@H](Nc2ccccc2)c2ccccc2N1C(=O)c1cccnc1`, for which the growth inhibition is 53.7% (active). For the compound `Cc1cc(N/C=C/C(=O)c2cccc3ccccc23)no1`, the growth inhibition is 40.5% (inactive). To `Nc1cccc(C(=O)O)c1` belongs 4.57% (inactive). Consider `CCC1=Nc2ccccc2NC2=C1C(=O)CCC2`, for which the growth inhibition is 1% (inactive).

For `COc1ccc(CC(=O)Nc2cccc(-c3nnc(-c4ccco4)o3)c2)cc1`, the growth inhibition was 64% (active). As for `c1cncc(-c2nnc3sc(-c4ccco4)nn23)c1`, the growth inhibition is 3.63% (inactive). For `COc1ccccc1-c1c(C)oc2c(CN3CCN(C)CC3)c(O)ccc2c1=O`, the growth inhibition was -0.86% (inactive). With `CCOC(=O)c1[nH]c2ccc(OC)cc2c1NC(=O)CCN1CCCC(C)C1` (configuration not stated), the growth inhibition was 6.76% (inactive). For the compound `COc1ccc(C2C(C#N)=C(N)SC(N)=C2C#N)cc1OC`, the growth inhibition is 2.23% (inactive). As to `COc1cccc(-c2nc(N3CCC(C)CC3)c3ccccc3n2)c1O`, the growth inhibition is 53.7% (active). For the compound `CC1(C)NC(=O)N(CC(O)Cn2nnc3ccccc32)C1=O` (configuration not stated), the growth inhibition was 8.44% (inactive). For the compound `c1cc(-c2nnc3sc(C4CCCCC4)nn23)ccn1`, the growth inhibition was -0.46% (inactive). Consider `O=C(O)CC(SCc1ccc(C(=O)O)o1)C(=O)O` (configuration not stated), for which the growth inhibition was -5.57% (inactive).

Consider `C#CC1CN(Cc2ccccc2)CC(C#C)N1C` (configuration not stated), for which the growth inhibition is 4.27% (inactive). Consider `CCc1cn([C@H]2C[C@H](O)[C@@H](CO)O2)c(=O)[nH]c1=O`, for which the growth inhibition was 29.9% (inactive). To `CSc1nc(N)nc(SCC(=O)OC(C)C)c1C#N` belongs 17% (inactive); to `CC(C)N1CCc2c(sc(N)c2C#N)C1`, 17.2% (inactive). To `COc1cc2c(cc1OC)C1(CCCC1)C(N)=C2C#N` belongs 54.9% (active); to `COC(=O)c1cc(Br)c(=O)n(Cc2ccc3c(c2)OCO3)c1`, 9.14% (inactive); to `Fc1ccccc1-c1nc(NCCCN2CCOCC2)c2ccccc2n1`, 4.04% (inactive).

Consider `CCOC(=O)CC1=C(C(=O)OCC)C(c2cc(OC)c(OC)cc2OC)C(C#N)=C(N)O1` (configuration not stated), for which the growth inhibition is -5.45% (inactive). In the case of `CCC(=O)Oc1oc(-c2ccccc2)nc1C=Nc1ccccc1OC`, the growth inhibition is 48.5% (inactive).

Consider `CCCCCC(=O)N1CC2(CC)CN(C(=O)CCCCC)CC(CC)(C1)C2=O`, for which the growth inhibition is 14.3% (inactive). For `CC(=O)NC(=O)Nc1sc(=S)n(C)c1C`, the growth inhibition was -19.1% (inactive).

Turning to `CCOC(=O)CC(=O)CSc1nc(N)c(C#N)c(-c2ccc(Cl)cc2)c1C#N`, the growth inhibition is 5.46% (inactive).

Take `COC(=O)C(NC(=O)c1ccccc1)(Nc1nc(C)cs1)C(F)(F)F` (configuration not stated): the growth inhibition was 4.51% (inactive).

`CSc1nc(NC(C)=O)nc(C)c1Cl`: the growth inhibition is 3.88% (inactive). Regarding `Cc1cccc(OCc2nc(C)cc(=O)[nH]2)c1`, the growth inhibition was 1.95% (inactive).

`C=CCNc1nc(NCc2ccccc2)c(C#N)c2c1CN(C)CC2`: the growth inhibition was 70.9% (active).

`COc1cccc(NC(=O)CSC2=C(C#N)C(c3ccco3)C3=C(CCCC3=O)N2)c1` (configuration not stated): the growth inhibition is 60.1% (active). Consider `CCn1cc(C(=O)NCCc2ccccc2)c(=O)c2cc(F)c(N3CCN(C)CC3)cc21`, for which the growth inhibition was 89.8% (active).

As to `CC(=O)O[C@]1(C(C)=O)CC[C@H]2[C@@H]3C[C@H](C)C4=CC(=O)CC[C@]4(C)[C@H]3CC[C@@]21C`, the growth inhibition is 50% (inactive). For the compound `N#Cc1c(NCCCO)nc(-c2ccccc2)c2c1CCCC2`, the growth inhibition is 32.5% (inactive).

Consider `COc1cccc(C(=O)Nc2ccc(-c3nnc(-c4ccco4)o3)cc2)c1`, for which the growth inhibition was 23.8% (inactive). In the case of `Oc1ccccc1-c1nc(NCCN2CCOCC2)c2ccccc2n1`, the growth inhibition is 88.2% (active). For `CC(C)(C)NCC(=O)c1c[nH]c2ccccc12`, the growth inhibition was -2.93% (inactive).

Take `CCCCCC(=O)O[C@]1(C(C)=O)CC[C@H]2[C@@H]3CCC4=CC(=O)CC[C@]4(C)[C@H]3CC[C@@]21C`: the growth inhibition is 73.5% (active). `O=C(O)CCCCCCC1C(=O)NC(=O)N1CCC(O)C1CCCCC1` (configuration not stated): the growth inhibition is -11.2% (inactive). With `Cc1nnc2n(Cc3ccccc3)c(=O)c3c4c(sc3n12)CN(Cc1ccccc1)CC4`, the growth inhibition is 40.6% (inactive). To `CC1CCc2cc(F)cc3c(O)c(C(=O)Nc4cnccn4)c(=O)n1c23` (configuration not stated) belongs 26.4% (inactive). Turning to `Clc1ccc2c(c1)C(N1CCNCC1)=Nc1ccccc1O2`, the growth inhibition was 31.9% (inactive). On to `CN(C=C1C(=O)CC(C)(C)CC1=O)CCN1CCNCC1`, for which the growth inhibition is 3.03% (inactive).

Take `COc1cccc(C2=CC(c3ccccc3)n3nnnc3N2)c1` (configuration not stated): the growth inhibition is 72.7% (active). Regarding `CCC(C)n1ncn(-c2ccc(N3CCN(c4ccc(OCC5COC(Cn6cncn6)(c6ccc(Cl)cc6Cl)O5)cc4)CC3)cc2)c1=O` (configuration not stated), the growth inhibition was 50.3% (active). Turning to `CCOC(=O)C(C(=O)OCC)N(C#N)c1nc(SC)nc(N(C)C)n1`, the growth inhibition was -4.38% (inactive). Regarding `O=S1(=O)C[C@@H](N2CCOCC2)[C@H](N2CCOCC2)C1`, the growth inhibition was 3.83% (inactive). To `CCOc1ccc(-c2nnc3sc(-c4ccccc4OC)nn23)cc1` belongs -2.6% (inactive); to `CN(C)/C=C1\N=C(c2ccc(Cl)cc2Cl)OC1=O`, 19.7% (inactive). In the case of `CC(C)OCCCn1c(=N)c(C(N)=S)cc2c(=O)n3ccccc3nc21`, the growth inhibition was 42.5% (inactive). For the compound `COc1cccc(-c2nc(N3CCCCC3C)c3ccccc3n2)c1O` (configuration not stated), the growth inhibition was 61.7% (active).

As to `N/C(=N\S(=O)(=O)c1ccc(Cl)s1)c1ccccc1`, the growth inhibition was 13.5% (inactive). `CC(C)Cn1cnc2c(c1=O)c1nc3ccccc3nc1n2Cc1ccc2c(c1)OCO2`: the growth inhibition was 12.6% (inactive). On to `CCO/C(C)=N/n1c2nc3ccccc3nc2c2c(=O)n(CC(C)C)c(C)nc21`, for which the growth inhibition is 3.19% (inactive). In the case of `Cc1cc(Cl)ccc1OCC(=O)OC(C)C(=O)N(C)C` (configuration not stated), the growth inhibition was -0.96% (inactive). With `COc1cccc(/C(O)=C2/C(=O)C(=O)N(CCCN(C)C)C2c2cccc(Cl)c2)c1` (configuration not stated), the growth inhibition is -2.1% (inactive). To `O=C1c2ccccc2C(=O)N1c1ncccn1` belongs 8.95% (inactive). Turning to `CC(C)C(=O)N1CCN(c2nc(-c3ccccc3)c3c(c2C#N)CC(C)(C)OC3)CC1`, the growth inhibition was 34.1% (inactive). Take `COc1ccc(Cn2c(N)c(C#N)c3nc4ccccc4nc32)cc1OC`: the growth inhibition was 11.7% (inactive). `COC(=O)c1ccc(Oc2nc3ccccc3n3c(C)nnc23)cc1`: the growth inhibition was -4% (inactive). Turning to `COc1cccc(-c2nc(N3CCCCC3)c3ccccc3n2)c1O`, the growth inhibition is 49.3% (inactive). Take `O=C1CC(N(O)C2CC(=O)N(Cc3ccccc3)C2=O)C(=O)N1Cc1ccccc1` (configuration not stated): the growth inhibition was 9.01% (inactive). To `CCCCCSc1nc(C)c(CC(=O)O)c(=O)[nH]1` belongs -2.49% (inactive); to `Nc1[nH]nc2nc(NCc3ccccc3)c3c(c12)CCN(Cc1ccccc1)C3`, 24.5% (inactive).
